Test results as given in PubChem BioAssay (NCATS).
Values without a mark were called inactive. Results filed as inconclusive are left out. Calls of active or inactive are those of the source. Unless noted, the call rests on the fitted dose curve; in most records, active means well fitted curve in either direction with a large enough effect (not every such curve was filed as active); inconclusive means small, poorly fitted or top-dose-only effect, or another doubt; inactive means flat fitted curve, though single readings scatter. Residues, ends and D or L forms follow the SMILES beside them.

Key:
[1] = molecular target: Lysosomal acid glucosylceramidase (Homo sapiens) (UniProt P04062); experiment: Glucocerebrosidase-p2 (AID 348; in the data active means potency below about 10 µM; further: potency means the concentration at half of the fitted maximal effect); details: purified GBA, blue fluorogenic substrate, 40 min
Chain of Lysosomal acid glucosylceramidase (Homo sapiens) (P04062 whole entry, looked up): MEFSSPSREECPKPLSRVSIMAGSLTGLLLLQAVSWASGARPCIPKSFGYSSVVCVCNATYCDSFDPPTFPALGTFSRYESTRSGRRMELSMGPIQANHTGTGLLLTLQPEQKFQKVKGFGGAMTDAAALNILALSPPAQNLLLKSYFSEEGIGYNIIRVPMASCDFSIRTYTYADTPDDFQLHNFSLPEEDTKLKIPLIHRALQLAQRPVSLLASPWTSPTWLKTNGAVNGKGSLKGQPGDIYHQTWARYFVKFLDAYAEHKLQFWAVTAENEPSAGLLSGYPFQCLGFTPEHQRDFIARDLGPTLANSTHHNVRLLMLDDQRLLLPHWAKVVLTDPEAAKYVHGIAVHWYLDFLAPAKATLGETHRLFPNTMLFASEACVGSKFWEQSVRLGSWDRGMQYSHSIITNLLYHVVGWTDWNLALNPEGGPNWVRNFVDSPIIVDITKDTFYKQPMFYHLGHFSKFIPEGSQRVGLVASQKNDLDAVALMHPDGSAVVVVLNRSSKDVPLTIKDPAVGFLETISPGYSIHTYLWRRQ
Method in brief: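 Compounds titrated from 0.6 nM upwards against 0.2 nM enzyme in pH 5.9 citric acid/KH2PO4, taurocholate, tween-20; blue fluorogenic substrate 80 uM, 40 min room temperature, stopped and read Ex 365/Em 440 for AC50.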

[2] = AP1 Signaling Pathway (AID 357); details: ME-180 AP-1-bla reporter, EGF-induced, beta-lactamase ratio, 5 h; at 7.69 µM (top of the series) unless noted;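 further: ME-180 reporter cells stimulated with EGF at its EC50 level; on the % scale 0 is the no-effect control and ±100 the full control effect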
Method in brief: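 In this screen, ME-180 cells in Opti-MEM with 0.5% dialyzed FBS received EC50 EGF and compound titrations for 5 h. AP-1 reporter beta-lactamase was detected via CCF4 ratio, giving AC50 for positive and negative modulators.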

[3] = molecular target: Cytochrome P450 1A2 (Homo sapiens) (UniProt P05177); experiment: p450-cyp1a2 (AID 410; calls by dose curve; further: potency means the concentration at half of the fitted maximal effect;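 on activity change, negative = inhibition: -100% = full effect of reference inhibitor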); details: recombinant CYP1A2, luciferin-ME demethylation, luminescence; series mostly up to 11.4 µM
Chain of Cytochrome P450 1A2 (Homo sapiens) (P05177 whole entry, looked up): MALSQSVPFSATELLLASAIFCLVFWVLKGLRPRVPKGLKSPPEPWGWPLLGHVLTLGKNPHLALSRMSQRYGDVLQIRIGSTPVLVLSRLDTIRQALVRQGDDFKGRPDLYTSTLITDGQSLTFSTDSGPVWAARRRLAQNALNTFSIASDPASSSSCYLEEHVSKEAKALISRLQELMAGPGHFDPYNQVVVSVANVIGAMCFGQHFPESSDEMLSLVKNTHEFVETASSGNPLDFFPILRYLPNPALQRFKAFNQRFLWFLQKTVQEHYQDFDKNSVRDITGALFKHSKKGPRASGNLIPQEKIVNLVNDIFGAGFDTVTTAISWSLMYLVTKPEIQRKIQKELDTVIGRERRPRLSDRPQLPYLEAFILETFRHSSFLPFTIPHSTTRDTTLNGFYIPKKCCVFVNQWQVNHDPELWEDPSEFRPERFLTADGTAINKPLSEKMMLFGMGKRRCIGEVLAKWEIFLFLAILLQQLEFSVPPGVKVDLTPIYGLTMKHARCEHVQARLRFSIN
Method in brief: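 Luminescent readout of luciferin formed from Luciferin-ME by human CYP1A2; data normalized against complete inhibition by 57 uM furafylline. Enzyme 20nM, substrate 100uM at Km, 100mM KPO4 buffer, 60 min reaction at room temperature.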

[4] = NFAT Signaling Pathway (AID 444); details: Jurkat NFAT-bla M1, carbachol, beta-lactamase ratio, 5 h; at 7.69 µM (top of the series) unless noted;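 further: carbachol stimulus at about its EC50 of 1 µM final; on the % scale 0 is the no-effect control and ±100 the full control effect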
Method in brief: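 Jurkat cells carrying an NFAT-driven β-lactamase reporter and co-transfected muscarinic M1 receptor were treated with compound plus carbachol (1 uM final, an EC50 level) for 5 h at 37 °C. CCF4 loading followed for 1 h at RT; 460/530 nm ratio gave %activity.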

[5] = Stat Signaling Pathway (AID 446); details: ME-180 SIE beta-lactamase reporter, IL-6 stimulated, 5 h; at 7.69 µM (top of the series) unless noted;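 further: ME-180 cervical cancer cells given 40 pM IL-6 alongside compound; SIE-controlled beta-lactamase reporter measured as 460/530 nm FRET emission ratio; on the % scale 0 is the no-effect control and ±100 the full control effect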
Method in brief: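 Reporter line: ME-180 cervical carcinoma, SIE-beta-lactamase. Treatment: compound with 40 pM IL-6, 5 hrs, 37 C, in low-serum OPTI-MEM with 10 mM HEPES pH 7.3. Detection: 460/530 nm fluorescence.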

[6] = molecular target: Glucocorticoid receptor (Homo sapiens) (UniProt P04150); experiment: GR-GFP Redistribution (AID 450;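 active means compounds whose dose series gives a full or clear partial fitted curve of increased nuclear translocation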; further: potency means the concentration at half of the fitted maximal effect); details: U2OS GR-GFP nuclear translocation, laser cytometry, 2 h
Chain of Glucocorticoid receptor (Homo sapiens) (P04150 whole entry, looked up, the tested form may be a part): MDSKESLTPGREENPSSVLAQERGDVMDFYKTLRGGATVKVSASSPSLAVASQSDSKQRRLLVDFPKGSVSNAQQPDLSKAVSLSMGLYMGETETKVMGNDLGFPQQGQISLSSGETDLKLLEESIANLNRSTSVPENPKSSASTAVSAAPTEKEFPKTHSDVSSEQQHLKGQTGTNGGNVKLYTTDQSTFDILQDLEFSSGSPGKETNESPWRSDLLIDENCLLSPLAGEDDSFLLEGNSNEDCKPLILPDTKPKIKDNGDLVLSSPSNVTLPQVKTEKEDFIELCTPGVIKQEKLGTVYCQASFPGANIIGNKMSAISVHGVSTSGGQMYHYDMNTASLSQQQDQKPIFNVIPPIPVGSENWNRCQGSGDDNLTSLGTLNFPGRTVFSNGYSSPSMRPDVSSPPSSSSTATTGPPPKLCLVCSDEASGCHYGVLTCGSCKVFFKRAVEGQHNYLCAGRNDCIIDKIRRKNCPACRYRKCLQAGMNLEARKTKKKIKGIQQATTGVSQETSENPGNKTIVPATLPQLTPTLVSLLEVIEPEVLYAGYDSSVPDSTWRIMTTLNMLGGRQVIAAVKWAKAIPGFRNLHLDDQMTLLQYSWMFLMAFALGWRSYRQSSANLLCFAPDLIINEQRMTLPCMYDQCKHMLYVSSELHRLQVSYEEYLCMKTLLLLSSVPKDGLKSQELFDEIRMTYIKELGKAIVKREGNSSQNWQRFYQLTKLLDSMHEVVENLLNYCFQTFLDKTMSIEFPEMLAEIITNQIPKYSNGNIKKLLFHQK

[7] = molecular target: Glucocorticoid receptor (Homo sapiens) (UniProt P04150); experiment: GR-EFC Redistribution (AID 451; calls by dose curve; further: potency means the concentration at half of the fitted maximal effect); details: CHO-K1 GR-EFC translocation, beta-gal luminescence, 2 h
Method in brief: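 CHO-K1 cells stably expressing nuclear-localized β-gal enzyme acceptor and GR fused C-terminally to the enzyme donor fragment; ligand-driven nuclear translocation restores β-gal by complementation. Compounds titrated up to 46 uM final, 2 h at 37 °C; luminescence read.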

[8] = molecular target: Mitogen-activated protein kinase 10 (Mus musculus) (UniProt Q61831); experiment: JNK3 AlphaScreen Assay (AID 530); details: JNK3 lysate, c-Jun phosphorylation; series mostly up to 11.4 µM;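 further: kinase came from lysate of stimulated human HepG2 cells; signal reports phosphorylation of biotinylated GST-cJun 1-79 at Ser73 with 10 µM ATP; on the % scale 0 is the no-effect control and ±100 the full control effect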
Method in brief: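 Inhibitors reduce antibody binding to phosphorylated biotin-cJun, lowering AlphaScreen luminescence. Lysates from HepG2 cells pre-activated by IL-1beta plus TNF-alpha supplied JNK3; compounds were titrated.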

[9] = molecular target: 3',5'-cyclic-AMP phosphodiesterase 4B (Homo sapiens) (UniProt Q07343); experiment: qHTS Assay for Inhibitors of PDE-IV (AID 607; active means well fitted activation curve with a large enough effect in the main read-out, with a control signal flat, not every such curve was filed as active; further: % of control where 0% means no effect); details: HEK293 ACTOne CNG channel cells, membrane potential fluorescence; series mostly up to 22.9 µM
Chain of 3',5'-cyclic-AMP phosphodiesterase 4B (Homo sapiens) (Q07343 whole entry, looked up): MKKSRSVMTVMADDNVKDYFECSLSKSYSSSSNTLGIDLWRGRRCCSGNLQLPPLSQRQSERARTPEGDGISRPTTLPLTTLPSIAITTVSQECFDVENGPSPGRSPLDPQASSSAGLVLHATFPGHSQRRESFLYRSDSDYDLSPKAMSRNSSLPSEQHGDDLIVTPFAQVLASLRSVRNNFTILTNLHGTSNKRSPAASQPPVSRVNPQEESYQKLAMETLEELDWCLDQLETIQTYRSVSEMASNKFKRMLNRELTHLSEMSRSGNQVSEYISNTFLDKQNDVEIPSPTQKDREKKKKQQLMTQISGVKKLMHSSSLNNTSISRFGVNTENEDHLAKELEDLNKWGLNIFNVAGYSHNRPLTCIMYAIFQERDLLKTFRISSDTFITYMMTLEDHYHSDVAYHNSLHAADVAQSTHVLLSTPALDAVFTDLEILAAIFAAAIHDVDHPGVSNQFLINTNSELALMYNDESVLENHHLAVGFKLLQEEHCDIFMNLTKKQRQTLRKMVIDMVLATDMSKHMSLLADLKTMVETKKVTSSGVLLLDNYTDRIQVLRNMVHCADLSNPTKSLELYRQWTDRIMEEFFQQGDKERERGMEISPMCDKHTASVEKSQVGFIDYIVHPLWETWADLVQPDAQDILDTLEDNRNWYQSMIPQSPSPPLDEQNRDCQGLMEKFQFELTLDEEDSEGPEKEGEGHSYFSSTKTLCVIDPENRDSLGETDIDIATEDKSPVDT
Method in brief: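 Cell-based read-out of cAMP via a modified cyclic nucleotide-gated channel and membrane potential dye (535/590 nm) in HEK293 cells expressing PDE4 endogenously. Compounds tested up to 22.9 uM final; 100 uM RO 20-1724 reference.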

Row | Compound | Potency [1] [µM] | activity change, negative = inhibition [2] [%] | activity change, negative = inhibition [3] | activity change, negative = inhibition [4] [%] | activity, negative = inhibition [5] [%] | Potency [6] [µM] | Potency [7] [µM] | Potency [8] | Potency [9] | Potency [3]
1 | CCOc1ccccc1Nc1ccc(N)cc1S(=O)(=O)O | > 11.4 | 6.02 | -12.6% [at 2.29 µM] | -5.87 | -1.52 | > 46 | > 9.22 | inactive | inactive | 
2 | NNC(=O)[C@@H](O)[C@H](O)[C@H](O)CO | > 11.4 | 2.85 |  | 10.5 | 2.62 | > 46 | > 9.22 | inactive | inactive | inactive
3 | C[C@H]1CCCC2(CC[N+](C)(CCC[N+](C)(C)C)CC2)C1 (stereo partly specified) | 11.6 | 14.2 |  | -5.86 | 1.53 | > 46 | > 9.22 | inactive | inactive | inactive
4 | COCCNc1nc(-c2ccc(C(=O)N(C)C)cc2)nc2ccccc12 | > 11.4 | 11.7 |  | 17.9 | 1.02 | > 46 | > 46 | inactive | inactive | 20 µM (active)
5 | O=C(O)CSc1ncccc1[N+](=O)[O-] | > 11.4 | 6.57 |  | 2.05 | 1.22 | > 46 | > 9.22 | inactive | inactive | inactive
6 | CC(C)NCC[C@@H](O)c1cc2ccccc2o1 | > 11.4 | -15 | -2.1% [at 2.29 µM] | -2.7 | 9.58 | > 46 | > 9.22 | inactive | inactive | 
7 | Clc1ccc(C=Nc2ccc3c(c2)Cc2ccccc2-3)c(Cl)c1 | > 11.4 | 3.71 |  | 23.1 | 12.8 | > 46 | > 9.22 | inactive | inactive | 0.794 µM (active)
8 | N[C@@H](Cc1[nH]nc2ccccc12)C(=O)O | > 11.4 | 5.54 |  | -12.5 | -0.642 | > 46 | > 9.22 | inactive | inactive | inactive
9 | Nc1nc(N)[n+]([O-])c(N)c1NCO | > 11.4 | 7.34 |  | 9.37 | 7 | > 46 | > 9.22 | inactive | inactive | inactive
10 | Nc1nc2c(C(=O)NCc3cccs3)nnn2c2cccc(Cl)c12 | > 11.4 | 2.54 |  | -1.34 | -2.31 | > 46 | > 9.22 | inactive | inactive | 1 µM (active)
11 | Nc1ccccc1CCCC(=O)O | > 11.4 | -5.22 |  | 0.568 | 4.31 | > 46 | > 9.22 | inactive | inactive | inactive
12 | CN(CC(=O)O)Cc1c(O)c(Cl)cc(Cl)c1Cl | > 11.4 | -1.4 | -1% [at 2.29 µM] | 11.2 | 4.84 | > 46 | > 9.22 | inactive | inactive | 
13 | O=C(O)c1cccc(SSc2cccc(C(=O)O)c2)c1 | > 11.4 | 0.262 |  | 17.5 | -14.5 | > 46 | > 9.22 | inactive | inactive | 5.01 µM (active)
14 | O=C(O)[C@@H]1[C@@H]2C[C@H]([C@@H](Br)[C@H]2N2C(=O)CCC2=O)[C@@H]1C(=O)O | > 11.4 | -1.32 | -15.8% [at 2.29 µM] | 10.6 | 11.9 | > 46 | > 9.22 | inactive | inactive | 
15 | OCCNc1ncnc2c1ncn2[C@@H]1O[C@@H](CO)[C@H](O)[C@@H]1O | > 11.4 | 3.21 |  | 9.99 | 25.8 | > 46 | > 9.22 | inactive | inactive | inactive
16 | O=CN[C@@H](Cc1cnc[nH]1)C(=O)O | > 11.4 | 4.13 |  | 2.87 | 0.427 | > 46 | > 9.22 | inactive | inactive | inactive
17 | N#CCCn1c(=O)c(-c2cccc(C#N)c2)nc2cnc(Oc3ccccc3)nc21 | > 11.4 | -17.5 |  | -7.09 | -3.8 | > 9.22 | > 46 | inactive | inactive | 20 µM (active)
18 | O=c1[nH]cc(CS(=O)(=O)Cc2c[nH]c(=O)[nH]c2=O)c(=O)[nH]1 | > 11.4 | -0.933 |  | 1.47 | 0.704 | > 46 | > 9.22 | inactive | inactive | inactive
19 | Cc1cc(N=Cc2c(CO)cnc(C)c2O)c(N=Cc2c(CO)cnc(C)c2O)cc1C.[Zn] | > 11.4 | -2.68 | -10.4% [at 2.29 µM] | 14.7 | 7.49 | > 46 | > 9.22 | inactive | inactive | 
20 | NN(CC(=O)O)CC(=O)O | > 11.4 | -2.45 |  | -1.35 | -0.699 | > 46 | > 9.22 | inactive | inactive | inactive
21 | N[C@H](CO)C(=O)NCC(=O)O (HELM PEPTIDE1{[dS].G}$$$$V2.0) | > 11.4 | -4.49 | 3.6% [at 2.29 µM] | 13.2 | 13.6 | > 46 | > 9.22 | inactive | inactive | 
22 | C=C(Br)CN(C)CC(=C)Br | > 11.4 | 0.791 |  | 0.988 | -0.267 | > 46 | > 9.22 | inactive | inactive | inactive
23 | CCc1ncc(CO)n1Cc1cccc2ccccc12 | > 11.4 | 11.3 |  | 6.66 | 10.1 | > 46 | > 9.22 | inactive | inactive | inactive
24 | S=C(S)NCCN1CCNCC1 | > 11.4 | -1.68 |  | -3.23 | -9.45 | > 46 | > 9.22 | inactive | inactive | inactive
25 | C#CCOCCCC(=O)O | > 11.4 | -3.26 |  | 0.738 | 4.1 | > 46 | > 9.22 | inactive | inactive | inactive
26 | O=C(O)c1cc(=O)[nH]c(=S)[nH]1 | > 11.4 | -9.52 | -10.7% [at 2.29 µM] | 5.67 | 6.7 | > 46 | > 9.22 | inactive | inactive | 
27 | Cc1cc2nc3[nH]c4c(Cl)cc(Cl)cc4c3nc2cc1C | > 11.4 | -14 |  | 11.6 | -5.45 | > 46 | > 9.22 | inactive | inactive | 0.631 µM (active)
28 | O=C(O)c1c2c(c(O)c3c1CN(C1CCCCC1)CO3)OCN(C1CCCCC1)C2 | > 11.4 | 4.96 |  | 29.1 | 0.651 | > 46 | > 9.22 | inactive | inactive | inactive
29 | O=c1ccnc(SCc2ccc(Cl)cc2)[nH]1 | > 11.4 | 0.709 |  | 2.66 | 6.94 | > 46 | > 9.22 | inactive | inactive | inactive
